Unmarked numbers belong to inactive results. For part of these data: Entries with a potency or affinity are not part of this list. The source made the active and inactive calls. Unless noted, no rule for the calls is given here.

Test [1] can be described thus: antimalarial activity against Dd2 strain (AID 2302;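 active = growth inhibition above 50% at the single 2 µM test dose, taken to imply half-maximal potency below 2 µM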;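 also: 0% = DMSO untreated growth and 100% = chloroquine plus artemisinin killed control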). The settings on record: P. falciparum Dd2 in RBCs, LDH growth readout, 72 h; at 2 µM; hits give high values.
A short description of test [2]: human hepatoma cell viability loss – ATP luminescence, cytotoxicity control for P. falciparum antimalarial project, primary screen (AID 2303;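 active = inhibition above 50%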;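 also: 0% = DMSO wells and 100% = digitonin-killed cells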). The settings on record: HepG2 viability, 24-48 h, at 10 µM, hits give high values.
Test [3] has as its target L-lactate dehydrogenase (Plasmodium falciparum (isolate CDC / Honduras)) (UniProt Q27743). Put plainly: PfLDH activity inhibition – cell lysate, 3D7 strain, counter-screen for P. falciparum growth inhibition project (AID 2304).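 Also: 0% = vehicle and 100% = reference inhibitor.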 The settings on record: P. falciparum 3D7 crude extract, LDH APAD/NBT absorbance; at 2 µM; hits give high values.
Test [4] in a line: inhibition of 3D7 malaria parasite growth – strain 3D7 (AID 2306).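 Also: 0% = DMSO wells and 100% = chloroquine plus artemisinin control wells.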 The settings on record: P. falciparum 3D7 erythrocytic growth, LDH absorbance, 72 h; at 2 µM; hits give high values.
Test [5] concerns the target Calcium-dependent protein kinase 1 (Plasmodium falciparum (isolate 3D7)) (UniProt P62344). Put plainly: PfCDPK1 kinase inhibitors, biochemical, TCAMS library (AID 1159585; cut-off not given, nearly all actives have IC50 up to about 0.98 µM;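 also: inhibitors leave more ATP so luminescence rises with inhibition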). As to conditions: recombinant PfCDPK1, Kinase-Glo ATP depletion luminescence.
Test [6] concerns the target Plasmodium falciparum protein kinase 6 (PK6, PF3D7_1337100) (UniProt Q8IDW1). Briefly: PfPK6 kinase inhibitors, biochemical, TCAMS library (AID 1159586). The settings on record: recombinant PfPK6, Kinase-Glo ATP depletion luminescence. Background: Kinase-Glo reads ATP consumption through a luciferase reaction.
In test [7] the target is Protein kinase 7 (PK7), Plasmodium falciparum 3D7 (PF3D7_0213400) (UniProt Q7YTF7). Put plainly: inhibition of Plasmodium PK7 catalytic activity – biochemical, TCAMS antimalarial set, Kinase-Glo luminescence (AID 1159587). As to conditions: recombinant PfPK7, Kinase-Glo ATP depletion luminescence.
Chain of Protein kinase 7 (PK7), Plasmodium falciparum 3D7 (PF3D7_0213400) (Q7YTF7 1-343): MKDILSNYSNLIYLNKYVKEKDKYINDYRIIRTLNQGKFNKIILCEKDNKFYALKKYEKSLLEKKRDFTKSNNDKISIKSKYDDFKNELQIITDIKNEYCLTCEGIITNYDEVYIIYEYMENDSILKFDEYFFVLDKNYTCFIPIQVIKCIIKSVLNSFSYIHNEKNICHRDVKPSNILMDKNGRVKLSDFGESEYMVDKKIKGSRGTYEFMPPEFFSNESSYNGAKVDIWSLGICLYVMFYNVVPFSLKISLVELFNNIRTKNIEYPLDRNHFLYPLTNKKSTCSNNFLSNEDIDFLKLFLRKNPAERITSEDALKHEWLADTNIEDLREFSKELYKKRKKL
In test [8] the target is Calcium-dependent protein kinase 4 (Plasmodium falciparum (isolate 3D7)) (UniProt Q8IBS5). Briefly: PfCDPK4 kinase inhibitors, biochemical, TCAMS library (AID 1159588; cut-off not given, nearly all actives have IC50 up to about 0.91 µM). As to conditions: recombinant PfCDPK4, Kinase-Glo ATP depletion luminescence.
Chain of Calcium-dependent protein kinase 4 (Plasmodium falciparum (isolate 3D7)) (Q8IBS5 whole entry, looked up): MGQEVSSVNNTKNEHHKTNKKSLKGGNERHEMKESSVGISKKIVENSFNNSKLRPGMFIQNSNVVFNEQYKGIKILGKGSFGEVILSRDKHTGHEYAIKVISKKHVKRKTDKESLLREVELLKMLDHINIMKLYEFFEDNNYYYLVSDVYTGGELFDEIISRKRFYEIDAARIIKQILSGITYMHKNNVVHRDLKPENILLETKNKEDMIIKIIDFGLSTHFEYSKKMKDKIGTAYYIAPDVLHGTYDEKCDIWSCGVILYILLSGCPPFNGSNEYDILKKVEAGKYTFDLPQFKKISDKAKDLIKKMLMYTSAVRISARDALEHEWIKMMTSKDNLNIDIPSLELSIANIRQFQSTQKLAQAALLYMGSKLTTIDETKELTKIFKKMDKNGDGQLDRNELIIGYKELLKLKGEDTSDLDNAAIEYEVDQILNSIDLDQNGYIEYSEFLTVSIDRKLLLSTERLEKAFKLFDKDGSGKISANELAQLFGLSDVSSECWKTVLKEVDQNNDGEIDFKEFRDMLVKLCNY

Chain of L-lactate dehydrogenase (Plasmodium falciparum (isolate CDC / Honduras)) (Q27743 whole entry, looked up): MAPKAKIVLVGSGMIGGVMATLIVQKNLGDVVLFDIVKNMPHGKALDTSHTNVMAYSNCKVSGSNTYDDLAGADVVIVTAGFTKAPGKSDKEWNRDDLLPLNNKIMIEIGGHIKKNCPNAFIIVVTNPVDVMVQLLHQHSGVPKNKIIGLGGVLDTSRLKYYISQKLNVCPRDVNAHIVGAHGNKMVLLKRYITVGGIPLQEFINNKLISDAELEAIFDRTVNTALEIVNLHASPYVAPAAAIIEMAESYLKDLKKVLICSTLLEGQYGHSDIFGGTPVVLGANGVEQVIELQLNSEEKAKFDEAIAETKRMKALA
Chain of Plasmodium falciparum protein kinase 6 (PK6, PF3D7_1337100) (Q8IDW1 1-305): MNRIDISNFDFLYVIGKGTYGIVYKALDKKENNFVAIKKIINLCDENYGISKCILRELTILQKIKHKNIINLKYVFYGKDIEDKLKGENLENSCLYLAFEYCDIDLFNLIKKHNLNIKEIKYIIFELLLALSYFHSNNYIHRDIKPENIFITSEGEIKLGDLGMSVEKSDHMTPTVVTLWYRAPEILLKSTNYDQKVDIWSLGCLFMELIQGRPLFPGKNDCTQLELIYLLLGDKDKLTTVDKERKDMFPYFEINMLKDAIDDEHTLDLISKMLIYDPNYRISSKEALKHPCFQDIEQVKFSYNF
Chain of Calcium-dependent protein kinase 1 (Plasmodium falciparum (isolate 3D7)) (P62344 whole entry, looked up): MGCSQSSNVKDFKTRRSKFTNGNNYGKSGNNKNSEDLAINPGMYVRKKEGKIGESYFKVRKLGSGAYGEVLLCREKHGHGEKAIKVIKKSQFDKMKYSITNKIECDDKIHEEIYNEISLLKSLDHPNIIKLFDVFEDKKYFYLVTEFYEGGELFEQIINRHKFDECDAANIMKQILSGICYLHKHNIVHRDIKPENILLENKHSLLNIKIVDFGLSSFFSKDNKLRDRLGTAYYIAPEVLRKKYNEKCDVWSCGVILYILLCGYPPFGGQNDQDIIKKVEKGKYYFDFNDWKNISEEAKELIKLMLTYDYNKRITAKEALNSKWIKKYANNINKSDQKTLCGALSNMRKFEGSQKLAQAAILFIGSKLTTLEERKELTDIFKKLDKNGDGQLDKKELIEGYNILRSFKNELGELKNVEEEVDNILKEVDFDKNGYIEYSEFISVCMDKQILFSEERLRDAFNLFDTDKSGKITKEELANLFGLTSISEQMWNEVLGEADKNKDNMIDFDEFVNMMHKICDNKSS

Consider `Cn1cc(CCNc2ccnc(NCCc3coc4ccccc34)n2)c2ccccc21`, for which the growth inhibition in test [1] was 28%; in test [4], 87% (active). Moreover, the values for the inhibition in test [2] and in test [3] were 26% and 6%, respectively. The outcome in test [5], in test [6], in test [7] and in test [8] was inactive.
`C#CC(C)(CO)N1CCCC1` (stereo not drawn): the growth inhibition was 1% in test [1] and 95% (active) in test [4]. Also, the results for the inhibition in test [2] and in test [3] were 10% and -4%, respectively. In addition, the result in test [5], in test [6], in test [7] and in test [8] was inactive.
For the compound `Fc1ccc2nc(-c3cccc(-c4ccc(CNCc5ccccc5)cc4)c3)[nH]c2c1`, the growth inhibition in test [1] was 89% (active); in test [4], 102% (active). The inhibition (commonly the drop in the measured response relative to a control, in per cent) in test [2] was 27%; in test [3] it was -1%. Also, the result in test [5], in test [6], in test [7] and in test [8] was inactive.
As to `COc1ccc(-c2cnc(N)c(-c3ccc(C(N)=O)cc3)c2)cc1OC`, the growth inhibition is 98% (active) in test [1] and 96% (active) in test [4]. In addition, the inhibition in test [2] is 11%; in test [3] it was 4%. Moreover, the result in test [5], in test [6], in test [7] and in test [8] was inactive.
With `N#Cc1ccc(CN2CCC(NC(=O)c3ccc(-c4nnc(-c5cccc6ccccc56)o4)cc3)CC2)cc1`, the growth inhibition in test [1] was 14%; in test [4], 98% (active). Moreover, the inhibition in test [2] is 37%; in test [3] it was -2%. Further, the result in test [5], in test [6], in test [7] and in test [8] was inactive.
On to `Clc1cc(Cl)c2c(c1)C(NCCCNc1nc3ccccc3[nH]1)CCO2` (stereo not drawn), for which the growth inhibition in test [1] was 31%; in test [4], 101% (active). For the same compound, the inhibition in test [2] is 28%; in test [3] it was -4%. Further, the outcome in test [5], in test [6], in test [7] and in test [8] was inactive.
Consider `Oc1ccccc1CCNC1CCc2ccccc2C1` (stereo not drawn), for which the results for the growth inhibition in test [1] and in test [4] were 95% (active) and 96% (active), respectively. Further, the results for the inhibition in test [2] and in test [3] were -4% and 4%, respectively. Moreover, the outcome in test [5], in test [6], in test [7] and in test [8] was inactive.
Take `Cn1cccc1C(=O)C(=O)Nc1ccc(-c2ccc(-c3nc4ccc(F)cc4[nH]3)cc2)cc1`: the growth inhibition in test [1] was 33%; in test [4], 92% (active). The inhibition in test [2] was 44%; in test [3], -3%. The result in test [5], in test [6], in test [7] and in test [8] was inactive.
Turning to `Cc1cc(Nc2cccc(C#N)c2)nc(Nc2ccccc2C)n1`, the growth inhibition is 46% in test [1] and 95% (active) in test [4]. Besides, the inhibition was 10% in test [2] and 0% in test [3]. Further, the result in test [5], in test [6], in test [7] and in test [8] was inactive.
Take `CCNc1cc(C)nc(Nc2ccc(NC(=O)c3ccccc3Cl)cc2)n1`: the growth inhibition in test [1] was 52% (active); in test [4] it was 100% (active). Also, the inhibition is 48% in test [2] and -2% in test [3]. In addition, the outcome in test [5], in test [6], in test [7] and in test [8] was inactive.
Regarding `NC1CCN(CCNCc2cccc(-c3ccc(-c4nc5ccc(F)cc5[nH]4)cc3)c2)C1` (stereo not drawn), the growth inhibition is 4% in test [1] and 99% (active) in test [4]. Moreover, the inhibition in test [2] was 8%; in test [3] it was 2%. Moreover, the result in test [5], in test [6], in test [7] and in test [8] was inactive.
`O=C(Nc1cccc(-c2ccc(-c3nc4ccc(F)cc4[nH]3)cc2)c1)c1ccoc1`: the growth inhibition in test [1] is 6%; in test [4], 85% (active). The inhibition was 39% in test [2] and -7% in test [3]. The result in test [5], in test [6], in test [7] and in test [8] was inactive.
In the case of `COc1ccc(NC(=O)Nc2cccc(-c3ccc(-c4nc5c(C)cccc5[nH]4)s3)c2)cc1`, the growth inhibition in test [1] was 32%; in test [4], 101% (active). In addition, the inhibition in test [2] is 23%; in test [3], 8%. Also, the outcome in test [5], in test [6], in test [7] and in test [8] was inactive.
In the case of `CCOc1cc(C)ccc1C1CCN(CCCCNC(=O)c2coc(-c3ccc(Cl)cc3)c2)CC1`, the growth inhibition was 30% in test [1] and 92% (active) in test [4]. The inhibition in test [2] was 34%; in test [3], -3%. Besides, the outcome in test [5], in test [6], in test [7] and in test [8] was inactive.
`O=[N+]([O-])c1ccc(C=NNc2nc3ccccc3[nH]2)cc1`: the growth inhibition in test [1] is 98% (active); in test [4] it was 101% (active). Further, the inhibition in test [2] is 11%; in test [3], -6%. Moreover, the result in test [5], in test [6], in test [7] and in test [8] was inactive.
Consider `Cc1noc(C)c1-c1cccc(CNCc2ccc(-c3ccc(-c4nc5ccc(F)cc5[nH]4)cc3)cc2)c1`, for which the growth inhibition in test [1] was 92% (active); in test [4], 102% (active). The inhibition was 23% in test [2] and 4% in test [3]. Besides, the result in test [5], in test [6], in test [7] and in test [8] was inactive.
Turning to `CCNc1cc(C(=O)N[C@@H](Cc2ccccc2)[C@H](O)CNC2(CCC(C)C)CC2)cc(N2CCCCS2(=O)=O)c1`, the growth inhibition in test [1] is 52% (active); in test [4], 90% (active). Further, the values for the inhibition in test [2] and in test [3] were 6% and 2%, respectively. The result in test [5], in test [6], in test [7] and in test [8] was inactive.
Regarding `COc1ccc2nccc(NC(=O)C3CCC(NCc4ccc5c(c4)NC(=O)CS5)CC3)c2c1` (stereo not drawn), the growth inhibition is 19% in test [1] and 94% (active) in test [4]. For the same compound, the inhibition was 0% in test [2] and -4% in test [3]. The result in test [5], in test [6], in test [7] and in test [8] was inactive.
On to `O=S(=O)(Nc1ccc(CCN2CCCCC2CCN2CCCC2)cc1)c1cccc2cccnc12` (stereo not drawn), for which the growth inhibition was 0% in test [1] and 100% (active) in test [4]. The inhibition was 20% in test [2] and 1% in test [3]. Moreover, the outcome in test [5], in test [6], in test [7] and in test [8] was inactive.
On to `O=C(NCCCCN1CCC(c2ccc3c(c2OCCO)CCCC3)CC1)c1ccc(-c2ccc(C(F)(F)F)cc2)cc1`, for which the growth inhibition was 38% in test [1] and 98% (active) in test [4]. For the same compound, the inhibition was 100% (active) in test [2] and 6% in test [3]. Besides, the outcome in test [5], in test [6], in test [7] and in test [8] was inactive.
Turning to `CN(C)Cc1ccc(-c2cccc(Nc3nccc(NCC(O)c4ccccc4)n3)c2)cc1` (stereo not drawn), the growth inhibition in test [1] is 100% (active); in test [4], 102% (active). For the same compound, the inhibition was 74% (active) in test [2] and -1% in test [3]. Moreover, the result in test [5], in test [6], in test [7] and in test [8] was inactive.

The record behind these values is PubChem BioAssay.
